Measurements as given in PubChem BioAssay AID743327 (National Center for Advancing Translational Sciences (NCATS), 2014).
Active and inactive are the calls of the source. A call without a number means that no potency is given here. Calls follow the shape of the full dose curve. *1 amine or outer side, *2 acyl side, *3 side chain or, on linkers, in order; H or OH if unused. Where a SMILES comes first, the peptide text is derived from it. Bridges are numbered along the chain shown (N, C = ends). Roman numbers before positions name the chains, in order. [ ]: non-standard residue; d: D form. Actinocin(9to1) = Cc1c2oc3c(C)ccc(C(=O)[*:1])c3nc-2c(C(=O)[*:2])c(N)c1=O; NMeV = CN[CH](C(=O)O)C(C)C; Orn = NCCC[C@H](N)C(=O)O; Sar = CNCC(=O)O

Assay: qHTS profiling of Chloroquine Analogs as inhibitors of Plasmodium falciparum (HB3) proliferation
Conditions: P. falciparum HB3 proliferation; series mostly up to 28.7 µM
Description: Plasmodium falciparum is a virulent malarial parasite that kills 1-2 million people worldwide each year. Transmitted by mosquitoes, the sporozoite form of the parasite enters the blood stream to infect hepatocytes, where they become merozoites that infect red blood cells (erythrocytes). Within erythrocytes, merozoites begin a […] cycle of growth and division, after which the parasite is released to infect new red blood cells. Gametocytes, which form within erythrocytes as well, circulate in the bloodstream and are ingested by the mosquito, thereby completing the life cycle. To profile malarial isolates for differential chemical responses and to identify inhibitors of malarial growth, an assay that measures P. falciparum growth and replication within erythrocytes was employed. This assay uses a DNA binding fluorescent dye (SYBR Green) to detect parasite DNA following cell lysis. Because mature erythrocytes lack DNA, only Plasmodium-derived DNA is detected.
The SYBR Green viability assay was adapted from a method described previously (Plouffe et al., 2008). For screening 3 ul culture medium was dispensed into 1536 well black clear bottom plates (Aurora Biotechnologies) using a Multidrop Combi (Thermo Fisher Scientific Inc.), 23 nL compounds in DMSO were added by a pin tool (Kalypsys), and 5 ul of erythrocytes infected with P. falciparum (0.3% parasitemia, 2.5% hematocrit final concentration) were added. The plates were incubated at 37 C in a humidified incubator in 5% CO2 for 72 h, and 2 ul lysis buffer (20 mM Tris HCl, 10 mM EDTA, 0.16% saponin, 1.6% triton X, 10X SYBR Green I supplied as 10,000X […] by Invitrogen) was added to each well. The plates were mixed for 25 sec with gentle shaking and incubated overnight at room temperature in the dark. The following morning, fluorescence intensity at 485(14) nm excitation and 535(25) nm emission wavelengths was measured on an EnVision (Perkin Elmer) plate reader. Plate reads were normalized relative to the control inhibitor (0.29 uM artemisinin) and vehicle (DMSO) wells present on each plate and then corrected by an algorithm using vehicle-only control plates at the beginning and end of the compound plate stack.

SMILES	Potency
C#C[C@]1(O)CC[C@@H]2[C@H]3CCC4=CC(=O)CC[C@H]4[C@H]3C(=C)C[C@@]21CC	749 nM (active)
OB1OCc2cc(F)ccc21	inactive
Cn1cncc1[C@@](N)(c1ccc(Cl)cc1)c1ccc2c(c1)c(-c1cccc(Cl)c1)cc(=O)n2C	inactive
COc1cc(NC(C)CCCN)c2ncccc2c1 (stereo not given)	804 nM (active)
CC(C)C[C@@H]1NC(=O)[C@H](CCCN)NC(=O)[C@H](C(C)C)NC(=O)[C@@H]2CCCN2C(=O)[C@@H](Cc2ccccc2)NC(=O)[C@H](CC(C)C)NC(=O)[C@H](CCCN)NC(=O)[C@H](C(C)C)NC(=O)[C@@H]2CCCN2C(=O)[C@@H](Cc2ccccc2)NC1=O (cyclo(V[Orn]L[dF]PV[Orn]L[dF]P))	inactive
O=C1C(=O)c2ccccc2C(O)=C1C1CCC(c2ccc(Cl)cc2)CC1 (stereo not given)	0.5 nM (active)
CCCC(=O)O[C@]1(C(=O)CCl)[C@H](C)C[C@@H]2[C@H]3CCC4=CC(=O)C=C[C@]4(C)[C@@]3(F)C(=O)C[C@@]21C	inactive
O[C@H](c1cc(C(F)(F)F)nc2c(C(F)(F)F)cccc12)[C@H]1CCCCN1	inactive
COc1cc(C=CC(=O)CC(=O)C=Cc2ccc(O)c(OC)c2)ccc1O	inactive
CCN(CC)CCCC(C)Nc1ccnc2cc(Cl)ccc12 (stereo not given)	inactive
Cc1c2oc3c(C)ccc(C(=O)NC4C(=O)NC(C(C)C)C(=O)N5CCCC5C(=O)N(C)CC(=O)N(C)C(C(C)C)C(=O)OC4C)c3nc-2c(C(=O)NC2C(=O)NC(C(C)C)C(=O)N3CCCC3C(=O)N(C)CC(=O)N(C)C(C(C)C)C(=O)OC2C)c(N)c1=O (stereo not given) (I: TVP[Sar][NMeV] / II: TVP[Sar][NMeV]; ester I:1-I:C, II:1-II:C; linker I:N-II:N via Actinocin(9to1); configuration not given here)	inactive
CC[C@H]1OC(=O)[C@H](C)[C@@H](O[C@H]2C[C@@](C)(OC)[C@@H](O)[C@H](C)O2)[C@H](C)[C@@H](O[C@@H]2O[C@H](C)C[C@H](N(C)C)[C@@H]2O)[C@](C)(O)C[C@@H](C)CN(C)[C@H](C)[C@@H](O)[C@]1(C)O	9430 nM (active)
CN1CCN(CCCN2c3ccccc3Sc3ccc(S(=O)(=O)N(C)C)cc32)CC1	716 nM (active)
C[C@H]1[C@@H](OC(=O)CCC(=O)O)O[C@@H]2OC3(C)CC[C@H]4[C@H](C)CC[C@@H]1[C@@]24OO3	3 nM (active)
NC(=NCc1ccccc1)NC(=O)c1nc(Cl)c(N)nc1N	inactive
C[C@H]1[C@@H](CCC(=O)Nc2ccc(F)cc2)O[C@@H]2O[C@]3(C)CC[C@@H]4[C@H](C)CC[C@@H]1[C@@]24OO3	6.7 nM (active)
C[C@H]1Cc2c([nH]c3cc(Cl)c(F)cc23)[C@@]2(N1)C(=O)Nc1ccc(Cl)cc12	inactive
Cc1oncc1C(=O)Nc1ccc(C(F)(F)F)cc1	inactive

SMILES	Potency
COC(=O)C1C2CC3c4[nH]c5cc(OC)ccc5c4CCN3CC2CC(OC(=O)c2cc(OC)c(OC)c(OC)c2)C1OC (stereo not given)	inactive
C[C@@H]1[C@@H](C(=O)C[C@H]2O[C@@H]3O[C@]4(C)CC[C@@H]5[C@H](C)CC[C@@H]([C@H]2C)[C@@]35OO4)O[C@@H]2O[C@]3(C)CC[C@H]4[C@H](C)CC[C@@H]1[C@@]24OO3	inactive
CCN(CC)CCOc1ccc2c(=O)c3ccc(Cl)cc3n(CCN(CC)CC)c2c1	530 nM (active)
COc1ncnc(NS(=O)(=O)c2ccc(N)cc2)c1OC	1500 nM (active)
CC[C@@H](C)[C@H]1O[C@]2(CC[C@H]1C)C[C@@H]1C[C@@H](CC=C(C)[C@@H](O[C@H]3C[C@H](OC)[C@@H](O[C@H]4C[C@H](OC)[C@@H](O)[C@H](C)O4)[C@H](C)O3)[C@@H](C)C=CC=C3CO[C@@H]4[C@H](O)C(C)=C[C@@H](C(=O)O1)[C@]34O)O2	inactive
CCCCN(CCCC)CCC(O)c1cc2c(Cl)cc(Cl)cc2c2cc(C(F)(F)F)ccc12 (stereo not given)	5.1 nM (active)
CN1CC[C@H](CN2c3ccccc3Sc3ccccc32)C1	10600 nM (active)
C=CCON=C(C[C@H]1O[C@@H]2O[C@]3(C)CC[C@@H]4[C@H](C)CC[C@@H]([C@H]1C)[C@@]24OO3)[C@H]1O[C@@H]2O[C@]3(C)CC[C@H]4[C@H](C)CC[C@@H]([C@@H]1C)[C@@]24OO3	inactive
COCC(=O)O[C@]1(CCN(C)CCCc2nc3ccccc3[nH]2)CCc2cc(F)ccc2[C@@H]1C(C)C	1500 nM (active)
CCCCCCCCCCOc1cc2c(=O)c(C(=O)OCC)c[nH]c2cc1OCC	inactive
CN(C)CC/C=C1\c2ccccc2COc2ccccc21	2540 nM (active)
CSc1cccc(NC(=O)CC[C@H]2O[C@@H]3O[C@]4(C)CC[C@H]5[C@H](C)CC[C@@H]([C@@H]2C)[C@@]35OO4)c1	18.8 nM (active)
CNC(=O)c1cc(Oc2ccc(NC(=O)Nc3ccc(Cl)c(C(F)(F)F)c3)cc2)ccn1	4210 nM (active)
Cc1cccc(C)c1NC(=O)C(C)N (stereo not given)	inactive
Clc1ccc(COC(Cn2ccnc2)c2ccc(Cl)cc2Cl)c(Cl)c1 (stereo not given)	inactive
CC(CNC1CCCCC1)OC(=O)c1ccccc1 (stereo not given)	inactive
CN([C@@H](Cc1ccc(OS(=O)(=O)c2cccc3cnccc23)cc1)C(=O)N1CCN(c2ccccc2)CC1)S(=O)(=O)c1cccc2cnccc12	inactive
